Values joined by “and” are separate entries in the source; they are usually repeats but may differ in a detail not shown here. Equal values may be shown once. About 900 (0.53%) of roughly 170,000 compounds were called active.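 How the source made its calls: active means relative growth at most 50% at the other temperature and 20+ points below 30 °C, or under 10% at both; inactive means the rest, inconclusive results apart.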 The entries come from a sample that favours actives as a whole.
Assay: Staphylococcus aureus RN4220 growth blockers – two temperatures, LtaS inhibitor project, primary screen (AID 720641)
Conditions: S. aureus RN4220 growth, OD600, 20 h, 42 °C, stronger effect = lower value

| SMILES | relative growth | relative growth (measured here: growth at 30 °C) |
| --- | --- | --- |
| COc1ccc(OCCn2c(S(=O)(=O)Cc3ccccc3)nc3ccccc32)cc1 | 132% (inactive) | 101% |
| CCCCN(CC)S(=O)(=O)c1ccc(C(=O)Nc2nnc(-c3ccc(Cl)s3)o2)cc1 | 0.22% (active) | 0.29% |
| Cc1onc(-c2ccccc2)c1C(=O)Nc1cccc(C(F)(F)F)c1 | 113% (inactive) | 87.3% |
| NC(=O)N/N=C1/C=C(c2ccccc2)C(O)(c2ccccc2)C1 (configuration not stated) | 109% (inactive) | 91.3% |
| c1ccc2cc3cnccc3cc2c1 | 3.61% (active) | 2.36% |
| O=C1COc2ccc(C3=Nn4c(nnc4-c4ccncc4)SC3)cc2N1 | 97.9% (inactive) | 85.9% |
| CC1=NN(c2ccccc2)C(=O)C1C=C1C(=O)N(C)C(=S)N(C)C1=O (configuration not stated) | 109% (inactive) | 103% |
| c1ccc(NC2CCCCC2)cc1 | 104% (inactive) | 103% |
| CSc1ccc(Cl)c(C(=O)OCC(=O)N2CCC(C)CC2)c1 | 102% (inactive) | 82% |
| CCOC(=O)OC(C)OC(=O)C1N2C(=O)C(NC(=O)[C@H](N)c3ccccc3)C2SC1(C)C (some centres not stated) | -1.14% (active) | -0.8% |
| CC1CCCCN1S(=O)(=O)CCNC(=O)c1ccccc1 (configuration not stated) | 85.7% (inactive) | 88.4% |
| Clc1ccc(C(Cn2ccnc2)OCc2ccsc2Cl)c(Cl)c1 (configuration not stated) | -0.03% (active) and -0.62% (active) | 0.13% and 0.06% |
| Oc1ccc(-c2cccc(-c3ccc(O)cc3)c2)cc1 | 97.5% (inactive) | 59.9% |
| CC1(C)S[C@@H]2[C@H](N=CN3CCCCCC3)C(=O)N2[C@H]1C(=O)O | 93.7% (inactive) | 82.3% |
| NC(=O)c1ncoc1-c1cccc(Cl)c1 | 108% (inactive) | 76% |
| FC(F)(F)C1CCCN(c2nsc3ccccc23)C1 (configuration not stated) | -0.41% (active) | -0.5% |
| CC(=O)Nc1ccc2c(c1)CN(C1CCCCC1)CO2 | 90.6% (inactive) | 87.6% |
| CCOC(=O)C1=C(C)Nc2[nH]c(=O)[nH]c(=O)c2C1c1ccccc1 (configuration not stated) | 94.1% (inactive) | 92.8% |
| COCC(C)NC(=O)Nc1c[nH]c2ccccc12 (configuration not stated) | 78.5% (inactive) | 50.9% |
| Cc1ccccc1OCC(=O)Nc1cc(Sc2ccccn2)cc(S(=O)(=O)c2ccccc2)c1 | 103% (inactive) | 88.5% |
| O=C(Oc1ccc(Cl)cc1)c1csc(C2COc3ccccc3O2)n1 (configuration not stated) | 92.8% (inactive) | 92.7% |
| CNC(=O)C1CCN(S(=O)(=O)c2c(C)noc2/C=C/c2cccc(C)c2)CC1 | 107% (inactive) | 81.4% |
| CCOC(=O)c1c(NC(=O)C(F)(F)F)sc2c1CCCC2 | 101% (inactive) | 93.2% |

| SMILES | relative growth | relative growth (measured here: growth at 30 °C) |
| --- | --- | --- |
| Nc1ccc(C(=O)Nc2ccc(C(=O)O)cc2N)cc1 | 108% (inactive) | 98.5% |
| CCOC(=O)CSc1ccccn1 | 94.9% (inactive) | 101% |
| CCOC(=O)N1CCC(N(CCOC)C(=S)Nc2ccccc2F)CC1 | 83.6% (inactive) | 74.7% |
| Cn1c(NCc2ccccc2)nc2ccccc21 | 105% (inactive) | 64.6% |
| COC(=O)CN1C(=O)CSc2ccc(S(=O)(=O)Nc3cc(C)ccc3C)cc21 | 112% (inactive) | 94% |
| Cc1ccc(-c2cc(C(=O)Oc3ccccc3Cl)no2)cc1C | 0.23% (active) | -0.03% |
| CCN1CCN(C(=O)N[C@@H](C(=O)N[C@@H]2C(=O)N3C(C(=O)O)=C(CSc4nnnn4C)CS[C@H]23)c2ccc(O)cc2)C(=O)C1=O | -0.62% (active) | -0.46% |
| O=C(Nc1ccccc1)Nc1ccc(Cl)c(Cl)c1 | 2.14% (active) | 2.42% |
| CSc1nnc(NC(=O)c2nc(S(=O)(=O)Cc3ccc(F)cc3)ncc2Cl)s1 | 93.7% (inactive) | 90.3% |
| Cc1cccc(C)c1Nc1c(-c2ccccc2O)nc2ncccn12 | 99.7% (inactive) | 86.4% |
| Cc1ccccc1OCc1nc(C#N)c(NC(C)c2ccccc2)o1 (configuration not stated) | 82.4% (inactive) | 79.9% |
| O=C(Nc1ccncc1)c1cccc(COc2ccc3ccccc3c2)c1 | 1.11% (active) | 2.67% |
| Cc1ccc(S(=O)(=O)N(C)c2ccc(OCC(=O)N3CCN(c4ncccn4)CC3)cc2)cc1 | 105% (inactive) | 95.7% |
| CC1CCCCN1S(=O)(=O)c1ccc(I)cc1 (configuration not stated) | 103% (inactive) | 105% |
| CCOC(=O)Nc1sccc1C(N)=O | 106% (inactive) | 101% |
| O=C(Sc1nc(-c2ccccc2)c(-c2ccccc2)[nH]1)c1cccs1 | 84.6% (inactive) | 74.2% |
| CSc1n[nH]c(-c2ccco2)n1 | 101% (inactive) | 107% |
| O=S(=O)(Nc1ccc2cn[nH]c2c1)c1ccccc1 | 105% (inactive) | 98.5% |
| COc1ccc(-c2nn(C)c3sc(C(=O)NCCN4CCN(c5ccccc5F)CC4)cc23)cc1OC | 82.7% (inactive) | 76.9% |
| N#C/C(=C\c1ccccc1F)c1ccccc1 | 110% (inactive) | 92.3% |
| O=C(COC(=O)c1n[nH]c2ccccc12)Nc1ccc(N2CCOCC2)cc1 | 104% (inactive) | 96.3% |
| O=C(O)CCCC(=O)Nc1cc(C(F)(F)F)cc(C(F)(F)F)c1 | 101% (inactive) | 71.5% |
| O=C(Cn1cc(C(F)(F)F)cc(Cl)c1=O)Nc1ncccn1 | 94.1% (inactive) | 94.7% |
